Sampled rows, rich in hits. Any-hit rate of the full collection: about 3.5%.
FBW7 act – activators of human E3 ligase FBW7. Q969H0. AlphaScreen FBW7–phospho-cyclin E peptide binding, activator screen. normalized activity (activation), % at 26.1 µM. actives 0.13% (n = 650,000); in the data active = normalized activity above about 1.9%;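 also: purified mutant Fbw7 with reduced substrate affinity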
Target sequence (Q969H0 whole entry, looked up): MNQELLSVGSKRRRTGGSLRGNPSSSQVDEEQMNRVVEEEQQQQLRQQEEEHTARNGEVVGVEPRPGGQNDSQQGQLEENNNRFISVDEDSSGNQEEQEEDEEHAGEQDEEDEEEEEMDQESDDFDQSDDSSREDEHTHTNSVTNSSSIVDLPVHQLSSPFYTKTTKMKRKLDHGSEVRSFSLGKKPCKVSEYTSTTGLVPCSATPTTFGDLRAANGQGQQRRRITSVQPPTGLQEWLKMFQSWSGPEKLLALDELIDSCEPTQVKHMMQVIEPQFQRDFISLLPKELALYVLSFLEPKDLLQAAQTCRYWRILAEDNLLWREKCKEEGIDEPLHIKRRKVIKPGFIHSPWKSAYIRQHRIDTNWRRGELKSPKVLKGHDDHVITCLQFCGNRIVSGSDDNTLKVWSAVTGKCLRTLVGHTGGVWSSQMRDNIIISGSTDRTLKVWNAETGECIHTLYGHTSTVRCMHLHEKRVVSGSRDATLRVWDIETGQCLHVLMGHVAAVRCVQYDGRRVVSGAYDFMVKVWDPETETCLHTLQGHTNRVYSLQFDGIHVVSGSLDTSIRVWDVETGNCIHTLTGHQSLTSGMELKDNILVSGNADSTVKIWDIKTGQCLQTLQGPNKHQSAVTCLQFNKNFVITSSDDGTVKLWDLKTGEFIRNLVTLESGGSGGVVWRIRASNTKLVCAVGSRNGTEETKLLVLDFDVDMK
TEAD-YAP inh – TEAD-YAP interaction inhibition. AID 1259422. inhibition, % at 9.12 µM. HEK-TIYL cells, TEAD-Gal4/YAP UAS-luciferase luminescence. actives 1.4% (n = 640,000); in the data active = inhibition above about 32%;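 also: 0% = median of test compound wells and 100% = reference inhibitor wells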
MITF inh – blocks human microphthalmia-associated transcription factor | O75030 | AlphaScreen MITF homodimerization, bead proximity signal | inhibition, % at 2.6 µM | actives 0.91% (n = 650,000); in the data active = inhibition above about 50%;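 also: 0% = vehicle wells with protein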
GPR151 ag – human GPR151 activation; actives 1% (n = 650,000); activation, % at 11.2 µM; Q8TDV0; PathHunter beta-arrestin GPR151 cells, luminescence; AID 1508602; in the data active = activation above about 4.9%;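 also: 0% = median of compound wells and 100% = cells with positive control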
GPR151 confirm – confirmation of human GPR151 activators | shares compounds with GPR151 ag | GPR151 PathHunter beta-arrestin cells, luminescence, 90 min; % of EA-reagent control over plate median | activation, % at 11.2 µM | 6,700 tested, under 10 active | AID 1508609;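 active = mean percent activation across replicates above the confirmation screen cutoff of 4.91%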
GPR119 counter – counter-screen for GPR151 activators: effect on human GPR119; shares compounds with GPR151 ag; AID 1508611; activation, % at 11.2 µM; GPR119 PathHunter beta-arrestin cells, luminescence, 90 min; 0 = compound-well median, 100 = enzyme-acceptor control; actives 0.3% (n = 6,700);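 active = mean percent activation in the counterscreen above 29.09%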;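 also: counterscreen on off-target GPR119 to flag nonselective hits from the GPR151 activator screen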
Active calls of the source: *; . = no result given.

SMILES | FBW7 act | TEAD-YAP inh | MITF inh | GPR151 ag | GPR151 confirm | GPR119 counter
COc1ccc(Cl)cc1Nc1ncnc(N)c1[N+](=O)[O-] | 0 | 7 | 2 | 1 | . | .
Cc1ccc(-c2nc3cc(NC(=O)c4cccnc4)ccc3o2)cc1Cl | 0 | -5 | 8 | 2 | . | .
COc1cc(Cl)cc(/C=C2\C(=O)NN(c3ccccc3)C2=O)c1O | 0 | -1 | -4 | 5.7* | 1 | 18
CCn1cc(Br)c(C(=O)Nc2cccc(SC)c2)n1 | 0 | -25 | -2 | 6.4* | 0 | -7
CCOc1ccc(C=Nc2ccc(C(=O)O)cc2)c(O)c1 | 0 | -13 | 14 | -1 | . | .
O=C(c1ccccc1)N1CCN(CC#CC2(O)CCCCC2)CC1 | 1 | -2 | 20 | 10* | 1 | 4
CN(C)C(=O)C(=O)c1c[nH]c2ccc(Nc3cc(Nc4ccccn4)c(C(F)(F)F)cn3)cc12 | 0 | -5 | 12 | 2 | . | .
CCN(CC)CCNC(=O)c1ccc2c(Cl)c3c(nc2c1)CCC3 | 0 | -5 | 1 | 1 | . | .
Cc1ccc(OCCN2CCOCC2)cc1C | 0 | -8 | -18 | 1 | . | .
CC1(C)CC(=O)N(CC(=O)NC2CC2)c2ccccc2S1 | 0 | 1 | 0 | 0 | . | .
O=C(CCC(=O)Nc1ccccc1Cl)NNC(=O)c1ccccc1[N+](=O)[O-] | 0 | -3 | 0 | 7.5* | 0 | -3
c1ccc2c(c1)nc(Nc1ccc3c(c1)OCCO3)c1nncn12 | 1 | 10 | 5 | 0 | . | .
Cc1cc(C(F)(F)F)nc(SCc2ccc(C(=O)O)o2)n1 | 0 | 8 | 7 | -1 | . | .
Cc1cccc(NC(=O)CSc2nnc(NC(=O)COc3ccc(Cl)cc3)s2)c1 | 0 | -6 | 1 | 6.5* | -1 | -5
Cn1cccc1C(=O)OCC(=O)NC(=O)NCc1ccccc1 | 0 | 3 | 7 | 6.2* | 2 | 13
c1ccc(-c2nc(-c3ccncc3)cc(N3CCOCC3)n2)cc1 | 0 | 0 | -8 | 0 | . | .
O=C(Cn1c(=O)oc2ccccc21)NCc1ccco1 | 0 | 3 | 17 | 5.3* | -1 | 0
CCCCCOc1ccc(NC(=O)C(=O)NCc2ccccc2)cc1 | 0 | -4 | -11 | 0 | . | .
CC(C)(C)c1ccc(-c2csc(NC(=O)c3sc4ccccc4c3Cl)n2)cc1 | 0 | -7 | -3 | -2 | . | .
O=C(Nc1ccc2oc(-c3cccnc3)nc2c1)c1ccc(N2CCOCC2)c([N+](=O)[O-])c1 | 0 | -6 | -2 | 3 | . | .
O=C(C1CCC(CNc2c(N3CCCC3)c(=O)c2=O)CC1)N1CCc2ccccc21 (stereo not given) | 0 | -1 | 11 | 5.3* | -1 | -15
Cc1ccnc(Nc2nc(-c3cccs3)cs2)c1 | 0 | -30 | 26 | -1 | . | .
CCCCOC(=S)SCc1ccc(Cl)s1 | 0 | 3 | 4 | 6.4* | 0 | -3
CCCCOc1ccc(OCCCC)c2c1NC1(N2)C(=O)Nc2ccc([N+](=O)[O-])cc21 | 0 | -9 | 5 | 5.1* | 1 | 2
CC(=O)c1cccc(NC(=O)COc2c(C)cccc2C)c1 | 0 | -7 | -14 | 5.2* | 0 | -12
SMILES | FBW7 act | TEAD-YAP inh | MITF inh | GPR151 ag | GPR151 confirm | GPR119 counter
Cc1ccc(C2=C/C(=C/c3ccccn3)C(=O)O2)c(C)c1 | 0 | -44 | 1 | 5.3* | 2 | -9
Cc1cc2nn(-c3ccccc3)nc2cc1NC(=O)C(C)C | 0 | 19 | 19 | -1 | . | .
O=C1c2ccccc2C(=O)c2c(O)ccc(O)c21 | 0 | 1 | 5 | 18* | 0 | 2
COC(=O)c1cc(CNC(=O)Cc2cscn2)cc(NC(=O)c2ccccc2)c1 | 0 | -9 | 2 | -2 | . | .
COc1ccccc1C(=O)Nc1cccc(N2CCC(NCCc3cnccn3)CC2)c1 | 0 | 20 | 8 | 0 | . | .
Cc1cc(CN2CCS(=O)(=O)CC2)c(C(F)(F)F)o1 | 0 | -6 | -11 | 0 | . | .
CCOC(=O)C1CCN(C/C=C/c2ccccc2OC)CC1 | 0 | 3 | 33 | 0 | . | .
O=C(Nc1ccc(S(=O)(=O)Nc2nccs2)cc1)c1ccc([N+](=O)[O-])cc1Cl | 0 | -2 | 8 | 5.2* | 0 | -2
COc1cccc(/C(C)=N/NS(=O)(=O)c2ccc(Cl)cc2)c1 | 0 | -2 | -23 | 5.3* | 1 | 18
CC1=C(C#N)C(c2ccccc2I)C2=C(CC(C)(C)CC2=O)N1 (stereo not given) | 0 | 5 | -1 | 1 | . | .
CCSc1nnc(NC(=O)COc2ccc(Cl)cc2Cl)s1 | 0 | 3 | -8 | 7.2* | 1 | 4
Cn1c(=O)[nH]c(=O)c2c1nc(NCCCN1CCOCC1)n2CCO | 0 | -6 | 0 | 10* | 0 | 5
Cc1ccccc1-n1nc2c(c1NC(=O)COc1ccc(Cl)cc1Cl)CS(=O)(=O)C2 | 0 | -2 | 7 | 8.8* | 0 | 8
COc1ccccc1NC(=O)CSc1nnc(COc2ccc(C)cc2)n1C | 0 | 5 | 9 | 5.3* | -1 | -6
CCC(C(=O)Nc1ccc(S(=O)(=O)N2CCC(C)CC2)cc1)c1ccccc1 (stereo not given) | 0 | -2 | -17 | 5.0* | 1 | 4
CCOC(=O)CN1C(=O)C2(OCCCO2)c2cc(C)ccc21 | 0 | 6 | 5 | 5.7* | 1 | -1
O=C1CCCN1CCCNc1nc2ccccc2c2nc(-c3cccnc3)nn12 | 0 | 20 | 10 | 6.3* | 1 | 15
O=C1CCCN1CCCNc1nc2ccccc2n2nnnc12 | 0 | 2 | -7 | 5.9* | 0 | -8
Cc1ccc(Nc2ccc(NC(=O)Cc3ccccc3)cc2)nn1 | 0 | 8 | 5 | 1 | . | .
CCCCn1c(=O)[nH]c(=O)c2c1nc(-c1ccc(C)c([N+](=O)[O-])c1)n2CC | 0 | -11 | 11 | 0 | . | .
CCOc1ccc(NS(=O)(=O)c2ccc3c(c2)n(C)c(=O)n3C)cc1 | 0 | 0 | -7 | 15* | -1 | -11
O=C1NCC(O)=C1C=Nc1ccccc1 | 0 | 3 | -2 | 5.2* | -2 | -15
O=C(Nc1cccc2ccccc12)N1CCN(c2ccc(F)cc2)CC1 | 0 | -1 | -9 | 11* | 0 | -5
Cc1nc2ccccn2c1-c1nnco1 | 0 | -2 | -14 | 1 | . | .
COc1ccccc1C(C)N(C)C(=O)Cn1nnnc1CN1CCC(C)CC1 (stereo not given) | 0 | 5 | 15 | 1 | . | .
